Assay results as given in PubChem BioAssay (NCATS).
Results filed as inconclusive are left out. Values without a mark were called inactive. Calls follow the shape of the dose curve; as a rule, active = well fitted inhibition curve with a large enough effect; inconclusive = small, poorly fitted or top-dose-only effect; inactive = flat fitted curve, though single readings scatter.

Each compound was assayed against Calcium and integrin-binding protein 1 (Homo sapiens) (UniProt Q99828) (assay: Primary qHTS for Identification of Calcium Integrin Binding Protein 1 (CIB1) Competitor (AID 1508620; also: top concentration of the series differs between compounds)). Settings: CIB1-GST / FITC-alphaIIb peptide fluorescence polarization; series mostly up to 114 µM; activity change, negative = inhibition: at the top concentration.
Chain of Calcium and integrin-binding protein 1 (Homo sapiens) (Q99828 whole entry, looked up): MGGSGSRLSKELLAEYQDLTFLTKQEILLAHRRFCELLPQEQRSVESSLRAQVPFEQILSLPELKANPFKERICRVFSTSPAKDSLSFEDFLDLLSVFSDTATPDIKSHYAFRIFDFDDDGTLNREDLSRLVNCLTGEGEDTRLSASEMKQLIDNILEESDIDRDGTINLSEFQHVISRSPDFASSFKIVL
Method in brief: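 Fluorescence polarization competition: GST-tagged CIB1 (1 uM final) preincubated with compound 15 min at room temperature, then FITC-labelled alphaIIb peptide (100 nM final) added. After 15 min at room temperature, polarization read at Ex 480/Em 540.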
% is scaled to controls: 0 for no effect and ±100 for the full control effect.

In order of falling “activity change, negative = inhibition” value:
1. CN1C(=O)CN=C(c2ccccc2)c2cc([N+](=O)[O-])ccc21  3.76%
2. CCOC(=O)NC(C)(C)Cc1ccc(Cl)cc1  3.2%
3. ClCCCN1CCN(c2cccc(Cl)c2)CC1  2.65%
4. c1ccc2nc(N3CCNCC3)ccc2c1  1.71%
5. CC(C)C(Br)C(=O)NC(N)=O (stereo unspecified)  1.66%
6. COP(=O)(OC)OC=C(Cl)Cl  1.2%
7. CN1[C@@H]2CC[C@H]1CC(OC(=O)c1cc(Cl)cc(Cl)c1)C2 (stereo partly specified)  1.12%
8. C[C@@H]1O[C@@H](O[C@@H]2C=C3CC[C@@H]4[C@H](CC[C@]5(C)[C@@H](c6ccc(=O)oc6)CC[C@]45O)[C@@]3(C)CC2)[C@H](O)[C@H](O)[C@H]1O  0.867%
9. ClC1=C(Cl)C2(Cl)C(CBr)CC1(Cl)C2(Cl)Cl (stereo unspecified)  0.816%
10. CCNc1nc(Cl)nc(NCC)n1  0.649%
11. CC(C)=C[C@@H]1[C@@H](C(=O)OCc2coc(Cc3ccccc3)c2)C1(C)C  0.201%
12. CC(C)(O)C(Cl)(Cl)Cl  -3.56%
13. CN1C2CCC(C)(C)C1CC(OC(=O)C(O)(c1cccs1)c1cccs1)C2 (stereo unspecified)  -3.69%
14. CC(Cc1ccccc1)NCc1ccccc1Cl (stereo unspecified)  -3.85%
15. c1ccc2c(c1)Sc1ccccc1N2CC1CN2CCC1CC2 (stereo unspecified)  -5.34%

In order of falling “activity change, negative = inhibition” value:
1. CC(C)=CCN1CC[C@@]2(C)c3cc(O)ccc3C[C@@H]1[C@@H]2C  3.73% [at 228 µM]
2. COc1cc(CC(C)N)cc2c1OCO2 (stereo unspecified)  -0.132% [at 228 µM]
3. COc1ccc(OC)c(CC(C)N)c1 (stereo unspecified)  -1.51% [at 228 µM]
4. COc1cc(C[C@@H](C)N)c(OC)cc1Br  -1.69% [at 228 µM]
5. CCC(=O)OC1(c2ccccc2)CCN(C)CC1  -1.89% [at 228 µM]
6. CC1N=C(N)OC1c1ccccc1 (stereo unspecified)  -4.43% [at 228 µM]
